Experimental data as given in PubChem BioAssay.
Results with a measured potency or affinity are listed apart. Inconclusive results are not listed. Activity calls are given as the source filed them.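 The calls were made as follows: active = fitted half-maximal concentration for viability loss no higher than twice the top valid dose, in every repeat run; inconclusive = repeat runs disagree, flat partial loss, or poor curve fit; inactive = the rest.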

assay: cytotoxicity in IOSE-T80 ovarian epithelial cells, dose response, selectivity assay for PAX8 inhibitor project, cell-based, cherry-pick (AID 687032); details: CellTiterGlo ATP luminescence, 96 h; series mostly up to 35 µM; activity change, negative = viability loss: at the top concentration;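 also: cells exposed to compound for 96 h before reading; 0% = neutral control wells and -100% = 2 µM mitoxantrone kill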

Structure (SMILES)	activity change, negative = viability loss
C[C@H](CO)N1C[C@H](C)[C@@H](CN(C)Cc2ccc(Cl)c(Cl)c2)Oc2ccc(NC(=O)Nc3ccc(C(F)(F)F)cc3)cc2CC1=O	4.18% (inactive)
O=C(C[C@@H]1CC[C@@H]2[C@H](COC[C@H](O)CN2Cc2ccc3c(c2)OCO3)O1)Nc1ccc(-c2ccccc2)cc1	11.6% (inactive)
COc1cccc(-c2ccc([C@H]3[C@@H](CO)N(C(=O)c4ccccn4)[C@H]3C#N)cc2)c1	20.1% (inactive)
C[C@@H]1CCCCO[C@@H](CN(C)Cc2ccc(C(F)(F)F)cc2)[C@H](C)CN([C@H](C)CO)C(=O)c2cc(NC(=O)c3ccccc3)ccc2O1	6.64% (inactive)
COc1ccc(NC(=O)N2CCCCN3[C@H](CO)[C@H](c4ccc(C#Cc5ccccc5)cc4)[C@H]3C2)cc1	6.86% (inactive)
C[C@H]1CCCCO[C@H](CN(C)C(=O)Nc2ccc(C(F)(F)F)cc2)[C@@H](C)CN([C@@H](C)CO)C(=O)c2cc(NS(=O)(=O)c3ccccc3)ccc2O1	6.39% (inactive)
C[C@@H]1CN([C@@H](C)CO)C(=O)c2cc(NC(=O)Cc3ccccc3)ccc2O[C@@H](C)CCCCO[C@@H]1CN(C)Cc1ccc(C(F)(F)F)cc1	10.2% (inactive)
C[C@@H]1CN([C@@H](C)CO)C(=O)Cc2cc(NC(=O)C3CCCCC3)ccc2O[C@H]1CN(C)Cc1ccc(Cl)c(Cl)c1	-3.24% (inactive)
C[C@@H]1CN([C@H](C)CO)C(=O)c2cc(NS(=O)(=O)c3ccccc3)ccc2O[C@@H](C)CCCCO[C@@H]1CN(C)Cc1ccc(Cl)c(Cl)c1	7.7% (inactive)
C[C@@H]1CN([C@H](C)CO)C(=O)c2cc(NC(=O)Nc3ccc(C(F)(F)F)cc3)ccc2O[C@@H](C)CCCCO[C@H]1CN(C)C(=O)Nc1ccc(C(F)(F)F)cc1	16.4% (inactive)
Cc1cccc(S(=O)(=O)N2CC[C@@H]3[C@H](CO)N(C)c4ccc(C#Cc5ccc(F)cc5)cc4[C@@H]32)c1	9.17% [at 30 µM] (inactive)
O=C(C[C@H]1CC[C@@H]2[C@H](COC[C@H](O)CN2S(=O)(=O)c2cccc(F)c2)O1)Nc1ccc(-c2ccccc2)cc1	15.1% (inactive)
C[C@H]1CCCCO[C@H](CN(C)C(=O)Nc2cccc3ccccc23)[C@@H](C)CN([C@@H](C)CO)C(=O)c2cc(NS(=O)(=O)c3ccc(F)cc3)ccc2O1	13.5% (inactive)
C[C@H]1CN([C@@H](C)CO)C(=O)c2c(c3ccccc3n2C)-c2ccccc2CO[C@@H]1CN(C)Cc1cccc(C(F)(F)F)c1	8.73% (inactive)
CN(C[C@H]1N[C@@H](CO)[C@@H]1c1ccc(-c2cccc(F)c2)cc1)S(C)(=O)=O	14.8% (inactive)
C[C@@H]1CN([C@@H](C)CO)C(=O)Cc2cc(NS(=O)(=O)c3ccc(Cl)cc3)ccc2O[C@H]1CN(C)Cc1ccc(Cl)c(Cl)c1	12.8% (inactive)
Cc1ccccc1-c1ccc([C@@H]2[C@@H](CO)N3CCCCN(C(=O)NC4CCCC4)C[C@H]23)cc1	17.3% (inactive)
Cc1ccc(S(=O)(=O)Nc2ccc3c(c2)C(=O)N([C@H](C)CO)C[C@@H](C)[C@H](CN(C)S(=O)(=O)c2ccc(C)cc2)OCCCC[C@H](C)O3)cc1	8.22% (inactive)
C[C@@H]1CCCCO[C@@H](CN(C)Cc2ccc(Cl)c(Cl)c2)[C@H](C)CN([C@H](C)CO)C(=O)c2cc(NS(=O)(=O)c3ccc(Cl)cc3)ccc2O1	-2.56% (inactive)
COc1ccc(S(=O)(=O)Nc2ccc3c(c2)C(=O)N([C@H](C)CO)C[C@H](C)[C@@H](CN(C)S(=O)(=O)c2ccc(F)cc2)OCCCC[C@H](C)O3)cc1	18.7% (inactive)

Structure (SMILES)	activity change, negative = viability loss
C[C@@H]1CCCCO[C@@H](CN(C)C(=O)Nc2ccc(F)cc2)[C@H](C)CN([C@H](C)CO)C(=O)c2cc(NS(=O)(=O)c3ccc(Cl)cc3)ccc2O1	9.55% (inactive)
C[C@@H]1CCCCO[C@@H](CN(C)Cc2ccc(C(F)(F)F)cc2)[C@H](C)CN([C@@H](C)CO)C(=O)c2cc(NS(=O)(=O)c3ccc(F)cc3)ccc2O1	10.9% (inactive)
C[C@H](CO)N1C[C@H](C)[C@H](CN(C)S(=O)(=O)c2ccc(F)cc2)OCCCC[C@H](C)Oc2ccc(NS(=O)(=O)c3ccc(Cl)cc3)cc2C1=O	8.19% (inactive)
O=C(C[C@@H]1CC[C@@H]2[C@H](COC[C@@H](O)CN2C(=O)Nc2ccc(Cl)c(Cl)c2)O1)NCc1ccc(Cl)cc1	12.4% (inactive)
C[C@@H]1CN([C@@H](C)CO)C(=O)c2cc(NC(=O)Cc3ccccc3)ccc2O[C@@H](C)CCCCO[C@H]1CN(C)Cc1ccc(C(F)(F)F)cc1	1.28% (inactive)
N#C[C@@H]1[C@@H](c2ccc(-c3ccccc3F)cc2)[C@@H](CO)N1C(=O)C1CCC1	2.79% (inactive)
C[C@H](CO)N1C[C@H](C)[C@@H](CN(C)Cc2ccc(Oc3ccccc3)cc2)Oc2ccc(NS(=O)(=O)c3ccc(F)cc3)cc2CC1=O	12.4% (inactive)
O=C(C[C@@H]1CC[C@@H]2[C@H](COC[C@H](O)CN2S(=O)(=O)c2ccccc2Cl)O1)N1CCC(Cc2ccccc2)CC1	7.86% (inactive)
C[C@H](CO)N1C[C@H](C)[C@H](CN(C)Cc2ccc(Cl)c(Cl)c2)OCCCC[C@H](C)Oc2ccc(NC(=O)Nc3ccc(C(F)(F)F)cc3)cc2C1=O	17.5% (inactive)
COc1ccc(C#Cc2ccc([C@@H]3[C@H](CO)N4CCCCN(C(=O)Nc5ccc(F)cc5)C[C@@H]34)cc2)cc1	11.2% [at 30 µM] (inactive)
C[C@H]1CCCCO[C@H](CN(C)C(=O)NC2CCCCC2)[C@@H](C)CN([C@@H](C)CO)C(=O)c2cc(NC(=O)Nc3ccc(C(F)(F)F)cc3)ccc2O1	5.29% (inactive)
C[C@@H]1CCCCO[C@H](CN(C)S(=O)(=O)c2cccs2)[C@@H](C)CN([C@@H](C)CO)C(=O)c2cc(NC(=O)Nc3ccc(C(F)(F)F)cc3)ccc2O1	6.84% (inactive)
C[C@H](O)C#Cc1cnc2c(c1)C(=O)N([C@H](C)CO)C[C@@H](C)[C@@H](CN(C)Cc1ccc(-c3ccccc3)cc1)O2	11.4% (inactive)
Cc1ccc(S(=O)(=O)N2CC[C@@H]3[C@H](CO)N(C)c4ccc(-c5ccc(C#N)cc5)cc4[C@@H]32)cc1	14.2% (inactive)
O=C(C[C@H]1CC[C@H]2[C@@H](COC[C@@H](O)CN2Cc2ccc3c(c2)OCO3)O1)Nc1ccc(-c2ccccc2)cc1	16.6% (inactive)
COc1ccc(CN(C)C[C@H]2OCCCC[C@H](C)Oc3ccc(NC(=O)Nc4ccc(C(F)(F)F)cc4)cc3C(=O)N([C@@H](C)CO)C[C@@H]2C)cc1	21.4% (inactive)
C[C@@H]1CN([C@@H](C)CO)C(=O)c2cc(NC(=O)Nc3ccc(C(F)(F)F)cc3)ccc2O[C@@H](C)CCCCO[C@@H]1CN(C)Cc1ccncc1	12.4% (inactive)
C[C@@H]1CCCCO[C@@H](CN(C)Cc2ccc(C(F)(F)F)cc2)[C@H](C)CN([C@H](C)CO)C(=O)c2cc(NS(=O)(=O)c3ccccc3)ccc2O1	12.8% (inactive)
N#C[C@@H]1[C@@H](c2ccc(-c3cccc(F)c3)cc2)[C@H](CO)N1C(=O)NC1CCCC1	16.3% (inactive)
C[C@@H]1CN([C@H](C)CO)C(=O)c2cc(NC(=O)Nc3ccc(F)cc3)ccc2O[C@@H](C)CCCCO[C@H]1CN(C)C(=O)C1CCCCC1	8.22% (inactive)
